Data reported in PubChem BioAssay AID602438 (Sanford-Burnham Center for Chemical Genomics, 2012).
Out of some 360,000 compounds screened, about 3,100 (0.86%) were called active.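 How the source made its calls: active means inhibition or corrected inhibition above about 18%, plus a signal ratio from 0.5 to 1.5 (limit read from the data, passing the limit was not always enough); inactive means the rest.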 This excerpt belongs to a sample that is enriched for actives.

Target: Neuropilin-1 (Homo sapiens) (UniProt O14786)
Assay: modulators of CendR peptide binding to NRP-1, primary screen, biochemical, fluorescence polarization, uHTS (AID 602438)
Settings: FAM-RPARPAR peptide binding to NRP-1, fluorescence polarization; at 25 µM; stronger effect = higher value

Sequence of Neuropilin-1 (Homo sapiens) (O14786 whole entry, looked up): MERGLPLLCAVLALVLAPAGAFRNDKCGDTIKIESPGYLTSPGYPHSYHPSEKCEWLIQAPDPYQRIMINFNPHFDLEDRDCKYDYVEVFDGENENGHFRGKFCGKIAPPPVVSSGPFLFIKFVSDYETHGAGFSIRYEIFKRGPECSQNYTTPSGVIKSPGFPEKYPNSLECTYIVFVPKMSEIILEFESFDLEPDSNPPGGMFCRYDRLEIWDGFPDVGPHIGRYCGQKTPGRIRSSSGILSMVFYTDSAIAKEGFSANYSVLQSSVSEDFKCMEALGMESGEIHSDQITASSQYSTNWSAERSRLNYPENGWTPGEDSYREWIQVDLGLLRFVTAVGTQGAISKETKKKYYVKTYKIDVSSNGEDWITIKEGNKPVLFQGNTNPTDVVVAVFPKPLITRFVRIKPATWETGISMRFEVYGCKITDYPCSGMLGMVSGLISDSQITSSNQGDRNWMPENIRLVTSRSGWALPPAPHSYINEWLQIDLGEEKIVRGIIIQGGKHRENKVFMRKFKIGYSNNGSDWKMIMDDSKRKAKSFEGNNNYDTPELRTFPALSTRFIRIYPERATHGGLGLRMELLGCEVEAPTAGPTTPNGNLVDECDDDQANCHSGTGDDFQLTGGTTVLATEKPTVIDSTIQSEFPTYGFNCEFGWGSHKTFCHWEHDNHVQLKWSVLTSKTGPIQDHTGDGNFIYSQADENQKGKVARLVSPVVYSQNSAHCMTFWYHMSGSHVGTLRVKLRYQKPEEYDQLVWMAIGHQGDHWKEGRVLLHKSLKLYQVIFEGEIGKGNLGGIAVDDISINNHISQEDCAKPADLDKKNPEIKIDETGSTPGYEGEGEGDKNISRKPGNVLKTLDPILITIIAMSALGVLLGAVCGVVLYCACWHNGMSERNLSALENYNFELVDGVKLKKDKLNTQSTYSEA

SMILES | inhibition
CC(C)c1ccc(OCC(=O)N2CCN(C)CC2)c(Br)c1 | 13.4% (inactive)
CN1CCN(C(=O)COc2ccc(C(C)(C)C)cc2Br)CC1 | 10% (inactive)
COC(=O)C1=C(c2ccccc2)C[C@@H]2CC[C@H]1N2C(=O)NCc1ccco1 | -16.6% (inactive)
NCCc1c[nH]c2ccc(O)cc12 | 10.4% (inactive)
CCN1c2nc3c(C)cccn3c(=O)c2CC2(C(=O)N(C)C(=O)N(C)C2=O)C1C (stereo not given) | 10.7% (inactive)
COc1ccccc1C1=NCc2nnc(CSC)n2-c2ccc(Cl)cc21 | 10.2% (inactive)
CCC(=NCCc1ccccc1)c1c(O)n(C2CCCCC2)c(=O)[nH]c1=O | 24% (active)
COC(=O)C1=C(c2cccc(OCc3ccccc3)c2)C[C@@H]2CC[C@H]1N2C(=O)NNCc1ccccc1 | 8.8% (inactive)
CC(C)c1ccc(OCC(=O)N2CCCN(C)CC2)cc1 | 28.1% (active)
Cc1ccc(S(=O)(=O)N(C)c2ccc(C(=O)NCC3(N(C)C)CCCCC3)cc2)cc1 | -2% (inactive)
CCOC(=O)[C@]12Cc3ccccc3[C@H]1N(C1CCCCC1)C(=O)c1cc(OC)ccc12 | 2.7% (inactive)
O=c1[nH]c2ccccc2n1C1CCN(C(c2ccnc3ccccc23)c2nnnn2Cc2ccccc2)CC1 (stereo not given) | 6.4% (inactive)
Cc1ccc(Cn2nnnc2CN2CCC(n3nnc4ccccc43)CC2)cc1 | 25.7% (active)
COC(=O)[C@@H]1C(OC(=O)c2ccccc2)CC2CCC1N2C (stereo not given in full) | -1.6% (inactive)
COC(=O)C1=C(c2cc3ccccc3s2)C[C@@H]2CC[C@H]1N2C(=O)NCCO | -10.5% (inactive)
CCCCCn1c(=O)c(C(=O)Nc2c(C)n(C)n(-c3ccccc3)c2=O)c(O)c2ccccc21 | 3.5% (inactive)
CCCCCCN=C(CC)c1c(O)n(CCCC)c(=O)[nH]c1=O | -5.7% (inactive)
COC(=O)C1=C(c2ccc3ccccc3c2)C[C@@H]2CC[C@H]1N2C(=O)NCCO | -3.3% (inactive)
COC(=O)C1=C(c2ccc(C(C)=O)cc2)C[C@@H]2CC[C@H]1N2C(=O)NCCNC(C)=O | 34.8% (active)
CN(C)P(=S)(Nc1ccccc1)C(Cl)(Cl)Cl (stereo not given) | 7.8% (inactive)
O=c1[nH]c2ccccc2n1C1CCN(C(c2ccccc2)c2nnnn2Cc2ccccc2)CC1 (stereo not given) | 11.2% (inactive)
CCC(C)(O)C(=O)OC1C(=O)OC2CC3C(C)=CC(=O)C(O)C3(C)C3C4(O)OCC23C1C(C)C4O (stereo not given) | 9.9% (inactive)
CC(=O)c1c(O)n(C2CCCCCC2)c(=O)[nH]c1=O | -12.9% (inactive)
Cc1ccc(OC(=O)N(C)C[C@@H]2OCc3cnnn3CCCC(=O)N([C@H](C)CO)C[C@@H]2C)cc1 | 9.5% (inactive)
COC(=O)C1=C(c2ccccc2)C[C@@H]2CC[C@H]1N2C(=O)N1CCCCC1 | 32.5% (active)
